# Screening data: PubChem BioAssay, National Center for Advancing Translational Sciences (NCATS)
# The list is not random: actives were taken first. Their share in the collection is about 6.5%.
# HCMV antiviral: inhibitors of human cytomegalovirus; activity change, negative = inhibition, % at 57.5 µM; AID 1259415; actives 4.5% (n = 410,000); HFF cells, HCMV-luciferase reporter, 72 h; hits give low values; in the data active means activity change below about -60%; inconclusive means no clear call, values can overlap the other calls; inactive means above about -39%
#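 Screen run at 2 compound doses on HFFs infected with reporter HCMV, MOI 1 PFU/cell. Luciferase activity from cell lysates at 72 h post infection gave inhibition relative to buffer-only and Salinomycin wells.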
# Marburg entry inh: Marburg virus entry inhibition | actives 1.8% (n = 300,000) | Marburg virus pseudotyped entry inhibition, cell reporter | Potency, µM (titrated, usually from 37.8 µM), for the others: at the top dose activity change, negative = inhibition, actives largely listed as inhibitors; calls by dose curve; tested in HEK293 cells; further: potency means the concentration at half of the fitted maximal effect
# Vaccinia Venus: inhibitors of vaccinia virus (Venus reporter); Vaccinia virus Venus reporter expression, fluorescence; Potency, µM (doses to about 36.5 µM), for inactives: at the highest dose activity change, negative = inhibition, usual class: inhibitors; actives 0.46% (n = 330,000); calls by dose curve; tested in A549 cells; further: potency means the concentration at half of the fitted maximal effect; nearly all actives have a fitted effect of over 30% in size
# LASV entry inh: Lassa virus entry inhibition | Lassa virus pseudotype entry inhibition, cell reporter | Potency, µM (highest dose often 37.9 µM), for the others: top-dose activity change, negative = inhibition, usual class: inhibitors | actives 1.2% (n = 300,000); calls by dose curve; tested in HEK293 cells; further: potency means the concentration at half of the fitted maximal effect; nearly all actives have a fitted effect of over 50% in size
# VACV mCherry inh: inhibitors of vaccinia virus infection (mCherry reporter signal) | Vaccinia virus mCherry reporter infection, fluorescence | Potency, µM (doses to about 36.5 µM), for inactives: at the highest dose activity change, negative = inhibition, hits mostly inhibitors | actives 0.63% (n = 310,000) | AID 720579; calls by dose curve; tested in A549 cells; further: potency means the concentration at half of the fitted maximal effect; nearly all actives have a fitted effect of over 35% in size
# FMDV inh: antivirals against foot and mouth disease virus | FMDV antiviral cell-based qHTS | Potency, µM (highest dose often 57.9 µM), for inactives: top-dose activity change, negative = inhibition, hits mostly inhibitors | actives 1.2% (n = 410,000); calls by dose curve; tested in HEK293T cells; further: read-out not given here; potency means the concentration at half of the fitted maximal effect; nearly all actives have a fitted effect of over 45% in size
# The depositor's hits bear a star; i = inactive; ? = inconclusive; / = no result shown; [ ] = dose if it differs, or a comment. On the % scale 0 is the no-effect control and ±100 the full control effect.
SMILES,HCMV antiviral,Marburg entry inh,Vaccinia Venus,LASV entry inh,VACV mCherry inh,FMDV inh
CCCCN(C)C(=O)c1ccc(Nc2nc(C(N)Cc3ccc(C(F)(F)F)cc3)cs2)nc1 (centres undefined),-76*,/,-21%,/,-20%,-23%
CC(=O)Nc1ccc(NC(=O)COC(=O)C2(c3ccc(Cl)cc3)CCCC2)cc1,?,13µM*,-26%,?,i,28µM*
COc1ccccc1-c1nnc(SCC(=O)c2c(N)n(C3CC3)c(=O)[nH]c2=O)o1,3,/,/,/,/,-13%
CC(=O)Nc1ccc(OCC(=O)N2CCC(Cc3ccccc3)CC2)cc1,5,-6%[46.1 µM],-1%,-2%,2%,?
CC1CC(NC2=NCCS2)CC(C)(C)C1 (centres undefined),-66*,?,-24%,-9%,i,-23%
COc1ccc(NC(=O)C2COc3ccccc3O2)cc1S(=O)(=O)N1CCOCC1 (centres undefined),-26,-2%,-5%,11%,i,5%
OC(c1cccc(Cl)c1)c1nnc(Nc2cccc(Oc3ccccc3)c2)s1 (centres undefined),-19,/,/,/,/,/
Cc1nc(-c2ccc(C)c(N3CCN(C(=O)Nc4cccc(Cl)c4C)CC3)c2)no1,-88*,/,?,-11%[46.1 µM],-14%,?
COc1ccc([C@H]2CC(=O)C=C(c3cccc(NC(C)=O)c3)C2)cc1,37,/,-18%,/,i,24%
Cc1ccc(S(=O)(=O)NCCSc2nnnn2-c2ccccc2)cc1,-32,-14%[46.1 µM],-14%,-17%[46.1 µM],-14%,15%
O=[S+]([O-])([O-])c1ccc2c(c1)cc([S+](=O)([O-])[O-])c1nn(-c3ccc(/C=C/c4ccc(-n5nc6c([S+](=O)([O-])[O-])cc7cc([S+](=O)([O-])[O-])ccc7c6n5)cc4[S+](=O)([O-])[O-])c([S+](=O)([O-])[O-])c3)nc12,/,/,-14%,/,-18%,/
CCC(C)CCN1C(N(C)C)=NC[C@@H]1Cc1ccccc1 (some centres undefined),-67*,/,-23%,/,-8%,-20%
CCc1ccn2cc(-c3cc(-c4ccccc4)no3)nc2c1,-95*,/,/,/,/,3.2µM*
C=CCNc1nc(NCCOc2ccccc2Cl)c2sc(-c3ccccc3)cc2n1,1,/,?,/,-19%,-27%
CC(C)(C)c1ccc(C(=O)O/N=C(\N)c2ccccn2)cc1,-99*,?,-13%,?,i,0.1µM*
COc1ccccc1NC(=O)CSc1nc2n[nH]c(C)c2c(=N)n1-c1ccccc1Cl,-7,15µM*,/,?,/,?
COc1cccc(N2CCN(c3c4c(nc5ncnn35)CCC4)CC2)c1,-86*,-42%,/,-17%,/,14µM*
C#CCOCCOCCOCCNc1nc(N2CCN(C(=O)CCCCCCCCCCNC(=O)Cn3cc(C[C@@H](C)O)nn3)CC2)nc(N2CCN(C(=O)CCCCCCCCCCNC(=O)[C@H](CCCCN)n3cc(C[C@@H](C)CC)nn3)CC2)n1,/,/,10µM*,/,?,?
Cc1ccc2[nH]c(CSc3nnc(COc4ccccc4C)n3C)cc(=O)c2c1,-39,/,-8%,-2%[46.1 µM],-9%,?
CCCCCCc1ccc(-c2ccc(C#N)cc2)cc1,-25,/,/,/,/,/
O=S(=O)(NC1CCN(S(=O)(=O)c2c(F)cccc2F)CC1)c1ccc2c(c1)OCCO2,12,/,/,/,/,17%
COc1ccc(CN(C)CC2CCCN(CCc3ccccc3C)C2)cc1O (centres undefined),-31,8.9µM*,-26%,?,-13%,-11%
CC1CCC2(C(=O)O)CCC3(C)C(=CCC4C3(C)CCC3[C@@]4(C)CC(O)C(O)[C@@]3(C)CO)C2C1C (some centres undefined),/,/,1%,/,-1%,-5%
COc1cc(=O)n2c(c1C(=O)NCc1ccco1)CCN(C(=O)c1ccccc1-c1ncc[nH]1)CC2,/,/,-6%,/,-5%,0%
COc1cc(/C=N/NC(=O)CN(CCc2ccccc2)S(=O)(=O)c2ccc(NC(C)=O)cc2)cc(OC)c1OC,-31,-10%,-16%,18µM*,i,?
SMILES,HCMV antiviral,Marburg entry inh,Vaccinia Venus,LASV entry inh,VACV mCherry inh,FMDV inh
CC1CCC/C=C/C2CC(O)CC2C(O)/C=C/C(=O)O1 (centres undefined),-100*,0.4µM*,?,?,?,-24%
CCC[C@H]1[C@@H](NS(=O)(=O)c2c(C)cc(C)cc2C)CC[C@@]23CCCN2C(=O)CCC[C@@H]13,-30,/,/,/,/,/
CCCCCCCCNC(=O)CC(NS(=O)(=O)c1ccc(NC(C)=O)cc1)C(C)C (centres undefined),-16,8%,-23%,2.1µM*,-27%,12%
CCCC1O[C@@H]2C[C@H]3[C@@H]4CCC5=CC(=O)C=C[C@]5(C)C4[C@@H](O)C[C@]3(C)[C@]2(C(=O)CO)O1 (some centres undefined),/,3.2µM*,/,/,/,/
CCOc1ccc(NC(=S)NC23CC4CC(CC(C4)C2)C3)cc1,-20,/,/,/,/,-2%
CCOc1ccc(NCc2cccn2-c2nnc(N3CCC(C(=O)NCC(C)c4ccccc4)CC3)s2)cc1 (centres undefined),-80*,?,?,/,?,?
c1ccc(N2CCN(c3ncnc4c3oc3ccccc34)CC2)cc1,-29,?,-7%,7%,i,35µM*
CN1CCN(S(=O)(=O)c2cccc(C(=O)N(C)C(c3ccccc3)c3ccccc3)c2)CC1,-15,-13%,-17%,-4%,-2%,2%
CCC(=O)Nc1ccc(-c2ccc(NC(=O)CC)c(OC)c2)cc1OC,?,/,-15%,/,?,-8%
COc1ccc(C2C=C(c3ccc(F)cc3)Nc3nc(-c4ccc(Cl)cc4)nn32)cc1 (centres undefined),-101*,?,?,?,?,?
CCN(CC)CCCN=Cc1c(O)n(Cc2ccccc2)c(=O)c2ccccc12,45,?,?,?,/,3%
COc1ccc(C(=O)/C=C/c2cn(CC(O)CN3CCN(C)CC3)c3ccccc23)cc1OC (centres undefined),-78*,?,?,-25%,?,-5%
S=C(NCCc1ccccc1)NC1CC1,24,-7%,-4%,-1%,-13%,10%
Cc1ccc2nc(CSc3nnc(-c4ccco4)o3)cc(=O)n2c1,-21,-9%,/,6%,/,-9%
CCS(=O)(=O)Nc1c(C(=O)O)[nH]c2ccccc12,-108*,6%,8%,3%,-4%,43%
CCN(CC(=O)NCc1cccs1)C(=O)CCCOc1ccc(C(C)(C)C)cc1,-105*,?,-18%,?,-7%,-19%
CN(C)CCNc1ncnc2c1sc1nc(N3CCOCC3)c3c(c12)CC(C)(C)SC3,?,15µM*,/,?,/,?
CC1=CC2=NC(=O)C(c3ccccc3)C(=O)N2C=C1 (centres undefined),21,?,0%,-10%[46.1 µM],-22%,20%
Cc1ccccc1Cn1nnc2c1C(=O)c1ccccc1C2=O,80,?,4%,-20%,-12%,-2%
Cc1noc(C)c1CN1CCN2C(C(=O)Nc3ccccc3)=COC2=NC1=O,5,/,/,/,/,/
COc1ccc(CC(=O)Nc2ccc3nc(Nc4cccc(Cl)c4)cc(C)c3c2)cc1OC,-69*,/,-29%,?,-25%,?
Cc1cnc(NC(=O)CN2CCN(c3ccccn3)CC2)s1,-97*,4%,?,2%,?,-3%
COc1ccc(NC(=O)CN(C2CCCCC2)S(C)(=O)=O)cc1Cl,-73*,-18%,/,-5%,/,-26%
CCCCN(CC)C(=O)C1CCC(CNS(=O)(=O)c2cccc3nsnc23)CC1 (centres undefined),-31,-20%[46.1 µM],-27%,-5%[46.1 µM],-3%,?
C[C@@H]1CN(Cc2ccc3c(c2)CN(Cc2cn[nH]c2-c2ccccc2)CCO3)C[C@H](C)O1,/,/,-5%,/,-14%,-8%
CCOc1ccc(C2c3c(-c4ccc(C)cc4)n[nH]c3C(=O)N2c2ccc(Cl)cc2)cc1 (centres undefined),-106*,?,?,?,?,-21%
